# Data: PubChem BioAssay AID2517 (National Center for Advancing Translational Sciences (NCATS), 2011)
# Where “and” joins values, the source holds several entries; their conditions need not be identical. Equal values may be shown once. About 1,200 (0.34%) of roughly 350,000 compounds were called active. Not shown: some 3% with an inconclusive outcome. Calls come from the whole dose curve; as a rule, active = well fitted inhibition curve with a large enough effect; inconclusive = small, poorly fitted or top-dose-only effect; inactive = no such curve, though single readings can be large or run the other way. What follows is part of a selection rich in actives, with near analogues and random picks from the rest. Entries that show only a call come without a potency. Some compounds were tested as several samples or in several runs, with calls that do not always agree. Positions of bridges follow the written chain, without caps; N, C: chain ends. Non-standard residues stand in square brackets, D forms with d. Residues, ends and D or L forms follow the SMILES beside them. *: point of attachment. X1 = CC[C@H](C)CCCCC(=O)*; Dab = NCC[C@H](N)C(=O)O
# Biological target: DNA repair nuclease/redox regulator APEX1 (Homo sapiens) (UniProt P27695)
# Assay: qHTS Assay for Inhibitors of the Human Apurinic/apyrimidinic Endonuclease 1 (APE1); note: nearly all actives have a fitted effect of over 55% in size
# Details: recombinant APE1, TAMRA/BHQ-2 abasic DNA cleavage fluorescence; activity change, negative = inhibition: at 65.8 µM (top of the series)
# How it was run: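 Compound pre-exposure to 0.75 nM APE1, 15 min at ambient temperature. Reaction initiated with 50 nM TAMRA/BHQ-2 THF substrate, read immediately in kinetic mode, 525 nm excitation, 598 nm emission.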
# Potency is the fitted concentration of half-maximal effect.
# DNA repair nuclease/redox regulator APEX1 (Homo sapiens), sequence (P27695 whole entry, looked up): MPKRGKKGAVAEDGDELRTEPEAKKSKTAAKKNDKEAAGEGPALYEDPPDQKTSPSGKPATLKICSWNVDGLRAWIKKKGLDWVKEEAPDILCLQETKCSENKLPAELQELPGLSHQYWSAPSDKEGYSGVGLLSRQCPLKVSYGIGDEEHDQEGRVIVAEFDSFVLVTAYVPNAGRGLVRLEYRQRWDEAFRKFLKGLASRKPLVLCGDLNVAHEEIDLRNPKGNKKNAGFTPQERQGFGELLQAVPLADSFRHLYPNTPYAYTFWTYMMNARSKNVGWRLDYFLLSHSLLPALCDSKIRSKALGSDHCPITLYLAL
SMILES,Potency,"activity change, negative = inhibition"
COC(=O)C(C(=O)OC)[C@@H](NC=O)c1ccccc1,inactive,–
NC(=O)CCN1CCN(S(=O)(=O)/C=C/c2ccccc2)CC1,inactive,–
C/C=C/C1=C(C(=O)O)N2C(=O)[C@@H](NC(=O)[C@H](N)c3ccc(O)cc3)[C@H]2SC1,inactive,–
CCOC(=O)c1sc2nc(CSCC(=O)OCc3ccc(C(=O)OC)o3)[nH]c(=O)c2c1C,inactive,–
COc1cccc(S(=O)(=O)NCc2ccc(C(=O)NCc3ccccn3)cc2)c1,inactive,–
C[C@H]1Cc2c(-c3ccccc3)nc3c(c2CO1)CN(C(=O)C1CC1)CC3,–,-1.16% [at 12.4 µM] (inactive)
Cc1csc(-c2coc3cc(O[C@@H]4O[C@H](CO)[C@@H](O)[C@@H](O)[C@H]4O)ccc3c2=O)n1,inactive,–
Cc1ccc(Cc2cnc(N)s2)o1,28.2 µM (active),–
O=C(Cc1c(O)c2ccccc2[nH]c1=O)NCc1ccccc1,inactive,–
C=CCOC(=O)COCCC(C)C,inactive,–
COc1ccc2c3c1OC1CC(O)C=C[C@@]31CCN(C)C2 (stereo partly specified),inactive,–
C=CC(COCc1ccccc1)N(Cc1ccccc1)S(=O)(=O)c1ccccc1Br (stereo unspecified),inactive,–
NC(=O)c1sc(-c2ccsc2)cc1N,inactive,–
COc1c(O)cc2oc(-c3ccc(O)c(O)c3)cc(=O)c2c1O,7.08 µM (active),–
O=C(CCS(=O)(=O)c1ccc(Br)cc1)NCCc1ccc(Cl)cc1,inactive,–
Cn1cccc1C(=O)N1CCC2(CC1)CN(c1cccc(-c3ccccc3)c1)C2,inactive,–
C[N+](C)(CCCCCC[N+](C)(C)CCCN1C(=O)c2cccc3cccc(c23)C1=O)CCCN1C(=O)c2cccc3cccc(c23)C1=O,10 µM (active) and 4.74 µM (active),–
C=CCOC(=O)NC(c1ccc(F)c(F)c1)C(C(=O)COC)C(=O)OC (stereo unspecified),inactive,–
COc1ccc2c(c1)O[C@@H](c1ccc3c(c1)OCO3)[C@H](OC(=O)NCc1ccco1)C2=O,inactive,–
COCCNC(=O)c1snc2ccc(Cl)cc12,inactive,–
CCC(C)[C@@H](N)C(=O)O (stereo partly specified),inactive,–
CC(C)CN1CCc2nc(-c3ccccc3)c3c(c2C1)COC(C)C3 (stereo unspecified),–,8.68% [at 12.4 µM] (inactive)
COc1ccc2[nH]c(C(=O)N3CCN(C)CC3)c(C)c2c1,inactive,–
COc1ccc(C(=O)N2CCC3(CC2)CCN(c2ccccn2)CC3)cc1,inactive,–

SMILES,Potency,"activity change, negative = inhibition"
OCCC(O)CO (stereo unspecified),inactive,–
COc1cccc(-c2cc(NCCc3c[nH]c4ccc(OC)cc34)ncn2)c1,inactive,–
CS(=O)(=O)NC(=O)CCC/C=C\C[C@H]1C(=O)C[C@@H](O)[C@@H]1/C=C/[C@H](O)COc1ccccc1,inactive,–
CC(C)[C@@H](OCc1ccccc1)[C@H](C)/C=N\OC[C@@H](C)[C@H](OCc1ccccc1)C(C)C,–,-2.11% [at 12.4 µM] (inactive)
Cc1cc(C(=O)OCC(=O)N2c3ccccc3NC(=O)C2(C)C)c(C)n1-c1ccccc1,inactive,–
CO/N=C(\C(=O)N[C@@H]1C(=O)N2C(C(=O)O)=C(COC(C)=O)CS[C@H]12)c1csc(N)n1 (stereo in doubt),inactive and 10 µM (active) and 10.6 µM (active),–
CC(C)C(=O)Nc1c(O)c2ccccc2[nH]c1=O,inactive,–
CN1[C@H]2CC(OC(=O)[C@@H](CO)c3ccccc3)C[C@H]1[C@H]1O[C@H]12 (stereo partly specified),–,-4.8% [at 21 µM] (inactive)
CC[C@H](C)CCCCC(=O)N[C@@H](CCN)C(=O)N[C@H](C(=O)N[C@@H](CCN)C(=O)N[C@H]1CCNC(=O)[C@@H]([C@H](C)O)NC(=O)[C@H](CCN)NC(=O)[C@H](CCN)NC(=O)[C@H](CC(C)C)NC(=O)[C@@H](CC(C)C)NC(=O)[C@H](CCN)NC1=O)[C@@H](C)O (X1-[Dab]T[Dab][Dab][Dab][dL]L[Dab][Dab][dT]; lactam 4-C),inactive,–
COC(=O)C1(C(C)=O)CC2=CC[C@H]3C(=O)N(c4ccccc4)C(=O)[C@H]3[C@@H]2Cc2ccccc2[C@@H]1C[N+](=O)[O-] (stereo partly specified),inactive,–
O=C(Cl)c1ccc([N+](=O)[O-])cc1,inactive,–
COc1ccc(OC)c(NC(=O)N[C@H](Cc2ccccc2)C(=O)NN)c1,inactive,–
Cc1cccc2c3c(ccc12)C1=C(C(=O)C3=O)C(C)CO1 (stereo unspecified),inactive,–
Cc1ccc(C(=O)NNc2ncnc3ccccc23)cc1,inactive,–
COc1ccc(Oc2ncc3nc(-c4ccc(F)cc4)c(=O)n(C)c3n2)cc1,inactive,–
COc1ccc(Cl)cc1NC(=O)CCS(=O)(=O)c1ccc(Br)cc1,11.9 µM (active),–
c1ccc(CSc2nnc(-c3ccco3)c(-c3ccco3)n2)cc1,10 µM (active),–
CC(=O)OCC1OC(C#Cc2ccccc2Cl)C=CC1OC(C)=O (stereo unspecified),–,-9.65% [at 12.4 µM] (inactive)
C=CC1=C(C(=O)O)N2C(=O)[C@@H](NC(=O)/C(=N\OCC(=O)O)c3csc(N)n3)[C@H]2SC1,11.9 µM (active),–
CC(C)(C)OC(=O)C1=C(CO)CS[C@@H]2[C@H](NC(=O)Cc3ccccc3)C(=O)N12,inactive,–
CCCCC/C=C/C=C/C=O,inactive,–
CCCn1c(-c2ccc(F)cc2)nc2c(NC3CCN(Cc4ccccc4)C3)nc(C)nc21 (stereo unspecified),inactive,–
CCCn1c(C)nc2c(NCCCCN(CC)CC)nc(C)nc21,inactive,–
O=C(Nc1nc(-c2ccco2)c(-c2ccco2)s1)c1ccco1,inactive,–

SMILES,Potency,"activity change, negative = inhibition"
CCOc1ccc(OCC)c(NC(=O)CCS(=O)(=O)c2ccc(C)cc2)c1,inactive,–
C[C@@H]1O[C@@H](O[C@@H]2[C@@H](O)[C@H](OCCc3ccc(O)c(O)c3)O[C@H](CO[C@@H]3O[C@H](CO)[C@@H](O)[C@H](O)[C@H]3O)[C@H]2OC(=O)/C=C/c2ccc(O)c(O)c2)[C@H](O)[C@H](O)[C@H]1O,inactive,–
CC(C)(C)c1ccc(OC2C=CC(C#Cc3ccccc3)OC2CO)cc1 (stereo unspecified),–,3.5% [at 12.4 µM] (inactive)
COc1ccc2c(=O)cc(-c3ccccc3)oc2c1O,inactive,–
CO[C@H]1C=CO[C@@]2(C)Oc3c(C)c(O)c4c(O)c(c(/C=N/N5CCN(C)CC5)c(O)c4c3C2=O)NC(=O)/C(C)=C\C=C[C@H](C)[C@H](O)[C@@H](C)[C@@H](O)[C@@H](C)[C@H](OC(C)=O)[C@@H]1C,inactive,–
CC[C@H](C)[C@H](NC(=O)[C@H](Cc1ccc(O)cc1)NC(=O)[C@@H](NC(=O)[C@H](CCCN=C(N)N)NC(=O)[C@@H](N)CC(=O)O)C(C)C)C(=O)N[C@@H](Cc1cnc[nH]1)C(=O)N1CCC[C@H]1C(=O)N[C@@H](Cc1ccccc1)C(=O)O,inactive,–
CC(C)C1=CC2=CC[C@@H]3[C@](C)(CO)CCC[C@]3(C)C2CC1 (stereo partly specified),inactive,–
CCOC(=O)C1=NOC(Cn2cc(C(C)=O)c(=O)[nH]c2=O)C1 (stereo unspecified),inactive,–
C#CCC(C(=O)OC)(C(=O)OC)C(C[N+](=O)[O-])c1ccccc1 (stereo unspecified),–,1.76% [at 12.4 µM] (inactive)
C[C@H]1CCC[C@@]2(C)CCCC[C@]12O,inactive,–
Nc1nc2c(nc(Cl)n2C2OC(CO)C(O)C2O)c(=O)[nH]1 (stereo unspecified),inactive,–
Cc1nnc(SCC2=C(C(=O)O)N3C(=O)C(NC(=O)Cn4nc(C)c(Cl)c4C)C3SC2)s1 (stereo unspecified),inactive,–
COc1ccc2[nH]c(=S)cc(C)c2c1,inactive,–
Cn1cc(-c2nc3cnc(N4CCNCC4)nc3n(CCc3ccccc3)c2=O)c2ccccc21,inactive,–
COc1ccccc1CNc1ncnc2ccc(-c3c(C)noc3C)cc12,inactive,–
Cc1ccc(C(=O)O)cc1-c1ccc(/C=C2\SC(=O)N(CC(=O)Nc3ccc4c(c3)OCO4)C2=O)o1,7.52 µM (active),–
CCCCCCCC/C=C\CCCCCCCC(=O)NCC(=O)O,inactive,–
O=C1N[C@H](Cc2c[nH]c3ccccc23)COC(=O)[C@H](Cc2ccc(F)cc2)C/C=C\C[C@H]1CC(=O)N(CCO)Cc1ccccc1,21.2 µM (active),–
OC[C@H]1O[C@@H](n2cnc3c(NC4CCCC4)ncnc32)[C@H](O)[C@H]1O,inactive,–
CC(C)(C)n1ncc2c(=O)n(Cc3ccc(C(=O)c4ccccc4)cc3)cnc21,inactive,–
CC(C)CO,inactive,–
CCOC(=O)C1=C(C)N=C2c3ccccc3C(=O)C2C1c1ccc(Br)cc1 (stereo unspecified),inactive,–
NC(=O)C1CCN(c2nc(-c3cccc(F)c3)cs2)CC1,inactive,–
